According to the supplement of paper PMC10849652:
Targets with a hit are over-represented here; the source holds about 7,900 in all. About 0.6% of all pairs of compound and target were hits.

Experiments:
Assay in all cases: log2 fold change, soluble protein after heating vs DMSO (PISA); higher = thermal stabilisation; K562 cells, 10 uM, 30 min; active = over 0.2 and 3.5 SD of the protein, either way, in both replicates (recomputed)
IRAK-1-4 Inhibitor I = compound: C1COCCN1CCN2C3=CC=CC=C3N=C2NC(=O)C4=CC(=CC=C4)[N+](=O)[O-] [IRAK-1-4 Inhibitor I]
Procedure, shortened: (§1)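 Quantification of soluble protein used TMTpro 16plex LC-MS/MS, with channel sums equalised. Samples were the supernatant after 21,000xg for 90 min of pooled aliquots from K562 cells (2×10^6 cells/mL) treated with 10 μM compound for 30 min, heated for 3 min over 48°C-58°C, and extracted in PBS with 0.5% NP-40 at 4°C. Values, from duplicates, describe thermal stability against control samples on a log2 fold-change scale.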

ibrutinib = compound: C=CC(=O)N1CCC[C@@H](n2nc(-c3ccc(Oc4ccccc4)cc3)c3c(N)ncnc32)C1 [ibrutinib]
Procedure, shortened: as §1

[1] = compound: CC(=O)c1cnc2ccc(-c3cc(Cl)c(O)c(Cl)c3)nc2c1N[C@H]1CC[C@H](CN(C)C)CC1
Procedure, shortened: as §1

ralimetinib = compound: CC(C)(C)Cn1c(N)nc2ccc(-c3[nH]c(C(C)(C)C)nc3-c3ccc(F)cc3)nc21 [ralimetinib]
Procedure, shortened: as §1

[2] = compound: CC(C)(O)CC(=O)NCCn1ccc2ncnc(Nc3ccc(Oc4cccc(C(F)(F)F)c4)c(Cl)c3)c21
Procedure, shortened: as §1

[3] = compound: CC(C)C1=C2N=C(C=C(N2N=C1)NCC3=CC=CC=C3)NCCCCCCN
Procedure, shortened: as §1

[4] = compound: CC(C)C[C@@H](C=O)NC(=O)[C@H](CC(C)C)NC(=O)[C@H](CC(C)C)NC(=O)OCc1ccccc1
Procedure, shortened: as §1

pinometostat = compound: CC(C)N(C[C@H]1O[C@@H](n2cnc3c(N)ncnc32)[C@H](O)[C@@H]1O)[C@H]1C[C@@H](CCc2nc3cc(C(C)(C)C)ccc3[nH]2)C1 [pinometostat]
Procedure, shortened: as §1

[5] = compound: CC1=C(C(CC(=O)N1)C2=CC=C(C=C2)C(F)(F)F)C(=O)NC3=C(C=C4C(=C3)C=NN4)F
Procedure, shortened: as §1

[6] = compound: CC1=C(C2=C(C=C1)C(=O)C3=CC=CC=C3N2CCCN)C
Procedure, shortened: as §1

Measured: log2 fold change

PPOX (UniProt P50336)
inactive: IRAK-1-4 Inhibitor I 0.095 | ibrutinib 0.136 | [1] -0.151 | ralimetinib 0.077 | [2] 0.187 | [3] -0.217 | [4] -0.008 | pinometostat -0.039 | [5] -0.095 | [6] -0.009

PRKAR1A (UniProt P10644)
inactive: IRAK-1-4 Inhibitor I -0.068 | ibrutinib 0.035 | [1] -0.049 | ralimetinib 0.268 | [2] 0.041 | [3] -0.149 | [4] 0.041 | pinometostat 0.131 | [5] -0.084 | [6] -0.127

PARG (UniProt Q86W56)
Chain of UniProt Q86W56 (Q86W56 whole entry, looked up): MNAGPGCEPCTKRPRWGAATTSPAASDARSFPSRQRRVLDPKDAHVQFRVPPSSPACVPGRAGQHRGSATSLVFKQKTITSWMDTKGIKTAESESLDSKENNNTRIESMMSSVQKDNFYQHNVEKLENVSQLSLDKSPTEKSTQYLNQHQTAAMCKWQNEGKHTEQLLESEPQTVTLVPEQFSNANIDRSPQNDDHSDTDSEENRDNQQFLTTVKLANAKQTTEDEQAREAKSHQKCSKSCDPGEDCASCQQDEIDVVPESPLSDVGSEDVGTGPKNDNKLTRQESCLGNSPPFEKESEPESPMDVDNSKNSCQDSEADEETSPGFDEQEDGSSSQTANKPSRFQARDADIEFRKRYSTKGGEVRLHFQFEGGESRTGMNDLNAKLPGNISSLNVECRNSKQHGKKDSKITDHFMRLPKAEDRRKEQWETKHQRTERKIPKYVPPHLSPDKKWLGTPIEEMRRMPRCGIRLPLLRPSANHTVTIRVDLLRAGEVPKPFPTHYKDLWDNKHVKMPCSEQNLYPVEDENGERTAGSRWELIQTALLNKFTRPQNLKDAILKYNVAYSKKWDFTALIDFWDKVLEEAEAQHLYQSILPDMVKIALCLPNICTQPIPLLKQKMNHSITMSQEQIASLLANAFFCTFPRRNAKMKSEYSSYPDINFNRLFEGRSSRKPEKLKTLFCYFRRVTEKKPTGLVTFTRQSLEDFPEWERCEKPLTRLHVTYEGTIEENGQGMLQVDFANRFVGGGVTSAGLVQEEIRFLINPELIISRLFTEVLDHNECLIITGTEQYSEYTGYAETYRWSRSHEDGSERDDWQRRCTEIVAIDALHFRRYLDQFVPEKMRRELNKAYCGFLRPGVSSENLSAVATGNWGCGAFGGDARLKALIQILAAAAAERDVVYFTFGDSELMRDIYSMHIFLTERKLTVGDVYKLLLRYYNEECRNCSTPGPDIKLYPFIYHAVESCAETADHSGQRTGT
active: [6] 0.331
inactive: IRAK-1-4 Inhibitor I -0.047 | ibrutinib -0.022 | [1] -0.124 | ralimetinib 0.045 | [2] -0.075 | [3] -0.203 | [4] 0.043 | pinometostat 0.059 | [5] 0.001

PPP6R1 (UniProt Q9UPN7)
inactive: IRAK-1-4 Inhibitor I 0 | ibrutinib 0.009 | [1] 0.039 | ralimetinib -0.01 | [2] -0.031 | [3] -0.077 | [4] 0.038 | pinometostat -0.047 | [5] 0.003 | [6] -0.041

PDPK1 (UniProt O15530)
active: [1] -0.346
inactive: IRAK-1-4 Inhibitor I 0.019 | ibrutinib -0.043 | ralimetinib -0.067 | [2] -0.087 | [3] -0.134 | [4] 0.015 | pinometostat 0.001 | [5] 0.035 | [6] 0.027

PSMC4 (UniProt P43686)
inactive: IRAK-1-4 Inhibitor I -0.056 | ibrutinib -0.012 | [1] 0.022 | ralimetinib 0.014 | [2] 0.029 | [3] 0.034 | pinometostat 0.025 | [5] 0.02 | [6] 0.016
active: [4] -0.249

PITRM1 isoform 2 (UniProt Q5JRX3)
Chain of UniProt Q5JRX3 (Q5JRX3 whole entry, looked up): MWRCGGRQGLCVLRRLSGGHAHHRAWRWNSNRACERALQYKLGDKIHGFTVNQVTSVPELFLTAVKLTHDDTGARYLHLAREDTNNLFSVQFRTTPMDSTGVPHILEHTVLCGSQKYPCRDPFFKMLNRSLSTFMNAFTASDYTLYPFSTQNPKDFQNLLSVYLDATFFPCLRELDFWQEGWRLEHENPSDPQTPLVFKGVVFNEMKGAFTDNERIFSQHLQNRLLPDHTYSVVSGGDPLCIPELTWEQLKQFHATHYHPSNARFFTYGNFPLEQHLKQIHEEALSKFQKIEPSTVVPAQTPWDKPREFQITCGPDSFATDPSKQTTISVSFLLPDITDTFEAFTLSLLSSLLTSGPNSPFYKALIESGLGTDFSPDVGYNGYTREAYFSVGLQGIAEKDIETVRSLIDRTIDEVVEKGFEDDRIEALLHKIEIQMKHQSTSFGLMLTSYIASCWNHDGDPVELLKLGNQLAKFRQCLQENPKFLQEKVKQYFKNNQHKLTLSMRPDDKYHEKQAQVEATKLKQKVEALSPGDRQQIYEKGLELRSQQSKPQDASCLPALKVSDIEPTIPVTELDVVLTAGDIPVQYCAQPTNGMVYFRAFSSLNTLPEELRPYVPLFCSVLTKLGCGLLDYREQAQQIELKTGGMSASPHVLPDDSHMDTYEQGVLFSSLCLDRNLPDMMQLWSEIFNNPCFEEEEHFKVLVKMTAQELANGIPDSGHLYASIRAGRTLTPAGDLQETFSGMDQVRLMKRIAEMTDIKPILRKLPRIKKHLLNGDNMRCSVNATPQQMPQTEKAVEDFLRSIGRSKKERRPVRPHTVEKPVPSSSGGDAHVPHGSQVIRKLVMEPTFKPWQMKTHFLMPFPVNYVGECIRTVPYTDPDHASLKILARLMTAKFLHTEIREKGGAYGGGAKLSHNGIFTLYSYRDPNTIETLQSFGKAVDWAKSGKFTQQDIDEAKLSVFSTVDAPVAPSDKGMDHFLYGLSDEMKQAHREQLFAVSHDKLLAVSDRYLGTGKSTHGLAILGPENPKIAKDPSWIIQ
inactive: IRAK-1-4 Inhibitor I 0.045 | ibrutinib -0.045 | [1] -0.046 | [2] -0.173 | [3] -0.026 | [4] 0.062 | pinometostat -0.042 | [5] -0.013 | [6] 0.006
active: ralimetinib 0.239

POLA2 (UniProt Q14181)
inactive: IRAK-1-4 Inhibitor I 0.015 | ibrutinib -0.038 | [1] -0.073 | ralimetinib -0.028 | [2] -0.083 | [4] 0.011 | pinometostat 0.041 | [5] 0 | [6] -0.021
active: [3] -0.258

PMM1 (UniProt Q92871)
Chain of UniProt Q92871 (Q92871 whole entry, looked up): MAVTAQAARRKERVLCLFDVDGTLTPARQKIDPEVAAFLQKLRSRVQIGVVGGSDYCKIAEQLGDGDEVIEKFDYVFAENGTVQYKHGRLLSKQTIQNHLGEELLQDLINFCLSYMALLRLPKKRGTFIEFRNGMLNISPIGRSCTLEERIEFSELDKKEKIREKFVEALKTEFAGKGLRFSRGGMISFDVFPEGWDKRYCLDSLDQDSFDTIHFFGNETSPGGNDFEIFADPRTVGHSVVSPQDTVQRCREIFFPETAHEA
inactive: IRAK-1-4 Inhibitor I -0.06 | ibrutinib 0.039 | [1] -0.011 | ralimetinib -0.024 | [2] 0.014 | [3] 0.187 | [4] 0.019 | pinometostat -0.037 | [5] 0.02 | [6] 0.049

PPIL1 (UniProt Q9Y3C6)
Chain of UniProt Q9Y3C6 (Q9Y3C6 whole entry, looked up): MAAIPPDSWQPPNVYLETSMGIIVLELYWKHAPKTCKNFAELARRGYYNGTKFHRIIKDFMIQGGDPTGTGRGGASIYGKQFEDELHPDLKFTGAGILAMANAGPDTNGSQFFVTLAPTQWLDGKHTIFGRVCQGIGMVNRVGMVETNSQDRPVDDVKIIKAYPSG
active: [1] 0.225
inactive: IRAK-1-4 Inhibitor I -0.046 | ibrutinib -0.011 | ralimetinib -0.02 | [2] -0.038 | [3] 0.08 | [4] 0.09 | pinometostat 0.082 | [5] 0.004 | [6] 0.172

PIP4K2A (UniProt P48426)
Chain of UniProt P48426 (P48426 whole entry, looked up): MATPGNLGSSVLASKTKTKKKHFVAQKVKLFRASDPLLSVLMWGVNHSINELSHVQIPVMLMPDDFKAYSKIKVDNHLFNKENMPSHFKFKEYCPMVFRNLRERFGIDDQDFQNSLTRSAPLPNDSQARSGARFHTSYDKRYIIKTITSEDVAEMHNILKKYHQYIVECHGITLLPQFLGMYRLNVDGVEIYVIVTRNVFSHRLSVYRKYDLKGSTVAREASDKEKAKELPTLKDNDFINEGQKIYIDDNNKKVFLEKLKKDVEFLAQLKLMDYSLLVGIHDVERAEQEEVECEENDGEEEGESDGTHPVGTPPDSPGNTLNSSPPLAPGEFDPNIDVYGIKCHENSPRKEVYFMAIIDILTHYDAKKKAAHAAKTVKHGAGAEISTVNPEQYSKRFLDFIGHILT
active: [1] 0.749
inactive: IRAK-1-4 Inhibitor I 0.115 | ibrutinib -0.03 | ralimetinib -0.068 | [2] -0.108 | [3] 0.074 | [4] 0.018 | pinometostat -0.067 | [5] -0.118 | [6] -0.02

POLR2D (UniProt O15514)
inactive: IRAK-1-4 Inhibitor I 0.042 | ibrutinib 0.082 | ralimetinib -0.012 | [2] -0.006 | [4] -0.009 | pinometostat -0.026 | [5] -0.02 | [6] 0.26
active: [1] 0.346 | [3] 0.374

PDE2A (UniProt O00408)
inactive: IRAK-1-4 Inhibitor I 0.083 | ibrutinib 0.026 | [1] -0.001 | ralimetinib 0.12 | [2] -0.082 | [3] 0.014 | [4] -0.009 | pinometostat -0.007 | [5] -0.064 | [6] 0.043

PI4K2A (UniProt Q9BTU6)
Chain of UniProt Q9BTU6 (Q9BTU6 whole entry, looked up): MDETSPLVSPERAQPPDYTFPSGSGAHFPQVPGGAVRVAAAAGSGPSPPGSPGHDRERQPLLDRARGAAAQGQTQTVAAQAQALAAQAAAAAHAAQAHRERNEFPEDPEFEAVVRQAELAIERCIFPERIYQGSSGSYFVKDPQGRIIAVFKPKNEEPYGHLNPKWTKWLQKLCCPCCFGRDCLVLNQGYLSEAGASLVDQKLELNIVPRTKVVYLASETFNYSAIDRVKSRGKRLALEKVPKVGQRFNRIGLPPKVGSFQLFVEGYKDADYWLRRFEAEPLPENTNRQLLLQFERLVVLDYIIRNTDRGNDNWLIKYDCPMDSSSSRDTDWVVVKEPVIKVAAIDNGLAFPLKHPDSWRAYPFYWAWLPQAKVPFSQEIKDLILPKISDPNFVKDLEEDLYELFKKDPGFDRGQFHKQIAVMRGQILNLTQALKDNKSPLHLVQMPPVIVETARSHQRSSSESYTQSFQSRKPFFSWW
inactive: IRAK-1-4 Inhibitor I 0.01 | ibrutinib -0.018 | [1] -0.026 | ralimetinib -0.072 | [2] -0.062 | [3] -0.158 | [4] -0.002 | pinometostat -0.024 | [5] -0.005 | [6] -0.006

POLR1A (UniProt O95602)
Chain of UniProt O95602 (O95602 whole entry, looked up): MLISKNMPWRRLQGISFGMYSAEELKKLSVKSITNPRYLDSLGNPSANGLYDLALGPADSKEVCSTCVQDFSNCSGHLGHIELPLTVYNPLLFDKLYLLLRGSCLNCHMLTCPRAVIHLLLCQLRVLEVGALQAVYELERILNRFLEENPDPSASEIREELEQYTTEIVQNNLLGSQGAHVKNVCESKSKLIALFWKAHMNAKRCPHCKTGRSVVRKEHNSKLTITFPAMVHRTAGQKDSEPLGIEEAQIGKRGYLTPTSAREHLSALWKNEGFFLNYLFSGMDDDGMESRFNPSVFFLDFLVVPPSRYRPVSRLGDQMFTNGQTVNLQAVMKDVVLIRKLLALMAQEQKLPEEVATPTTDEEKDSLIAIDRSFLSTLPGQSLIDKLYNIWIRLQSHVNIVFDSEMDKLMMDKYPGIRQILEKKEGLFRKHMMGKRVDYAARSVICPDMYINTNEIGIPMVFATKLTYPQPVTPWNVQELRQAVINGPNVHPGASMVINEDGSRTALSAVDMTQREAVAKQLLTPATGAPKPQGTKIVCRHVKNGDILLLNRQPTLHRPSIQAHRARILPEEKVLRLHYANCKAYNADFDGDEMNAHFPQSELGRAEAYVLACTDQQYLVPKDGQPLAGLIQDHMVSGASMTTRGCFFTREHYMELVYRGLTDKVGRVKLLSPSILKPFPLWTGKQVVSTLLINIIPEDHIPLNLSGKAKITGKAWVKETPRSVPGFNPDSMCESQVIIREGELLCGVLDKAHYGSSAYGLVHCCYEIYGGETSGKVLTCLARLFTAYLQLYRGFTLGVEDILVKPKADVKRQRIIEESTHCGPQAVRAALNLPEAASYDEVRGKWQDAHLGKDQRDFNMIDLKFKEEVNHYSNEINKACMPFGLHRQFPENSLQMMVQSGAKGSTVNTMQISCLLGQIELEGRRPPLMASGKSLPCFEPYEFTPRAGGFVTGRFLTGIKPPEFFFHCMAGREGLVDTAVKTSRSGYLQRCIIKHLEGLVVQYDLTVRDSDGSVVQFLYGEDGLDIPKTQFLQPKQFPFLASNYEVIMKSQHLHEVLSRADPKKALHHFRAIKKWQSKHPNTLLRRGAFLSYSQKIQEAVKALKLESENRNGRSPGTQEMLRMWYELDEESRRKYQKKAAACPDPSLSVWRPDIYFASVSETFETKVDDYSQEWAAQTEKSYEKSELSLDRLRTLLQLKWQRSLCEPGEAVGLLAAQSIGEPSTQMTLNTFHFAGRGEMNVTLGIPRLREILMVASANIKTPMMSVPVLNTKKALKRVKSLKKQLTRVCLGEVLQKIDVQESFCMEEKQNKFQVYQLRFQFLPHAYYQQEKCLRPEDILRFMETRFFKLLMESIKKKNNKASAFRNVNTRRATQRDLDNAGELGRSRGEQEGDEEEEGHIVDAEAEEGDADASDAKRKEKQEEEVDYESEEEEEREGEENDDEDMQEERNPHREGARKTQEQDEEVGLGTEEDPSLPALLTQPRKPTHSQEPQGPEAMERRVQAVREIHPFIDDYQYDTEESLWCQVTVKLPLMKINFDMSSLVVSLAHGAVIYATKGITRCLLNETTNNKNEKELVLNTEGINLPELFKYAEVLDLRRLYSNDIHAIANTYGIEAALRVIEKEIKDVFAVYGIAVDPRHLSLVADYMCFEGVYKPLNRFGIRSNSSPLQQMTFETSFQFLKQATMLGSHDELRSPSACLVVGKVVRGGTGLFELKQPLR
inactive: IRAK-1-4 Inhibitor I 0.06 | ibrutinib 0.06 | [1] 0.022 | ralimetinib 0.153 | [2] -0.022 | [3] -0.091 | [4] 0.005 | pinometostat 0.07 | [5] 0.052 | [6] -0.14
